test system: ZAP70; details: concentration: 1 μM, replicates: in singlicate; n = 1
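Also: KINOMEscan kinase panel screen.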

| SMILES | %Inh [%] |
| --- | --- |
| O=C(NCCNc1ccnc(Nc2ccc(F)cc2)n1)Nc1ccc2c(c1)OCO2 [GSK1379882] | 0 |
| O=C(NCc1cccs1)c1cc(C(=O)c2c(Cl)cccc2Cl)c[nH]1 [GW823670] | 0 |
| Cc1ccc(-c2ccc3c(ccc4sc5c(c43)NC[C@@H](C)N=C5N(C)C)n2)cn1 | 0 |
| Cc1cc(Nc2nc(-c3cccc(C)n3)nc3ccccc23)ccn1 [GW872411] | 0 |
| Nc1nc(-c2ccccc2F)c(-c2ccnc3ccccc23)s1 [GW560459] | 13 |
| COc1ccc(-c2cc3c(C)nc(N)nc3n([C@H]3CC[C@H](O)CC3)c2=O)cn1 | 0 |
| OCCCNc1nccc(-c2c(-c3cccc(C(F)(F)F)c3)nn3cc(C(F)(F)F)ccc23)n1 [GW630813] | 0 |
| CN(C)c1cc(-c2ccc3c(N)n[nH]c3c2)nc(N)n1 [GSK2219329] | 0 |
| Cl.c1ccc(Cn2cnc3cc(Nc4ncnc5ccccc45)ccc32)cc1 [GW272142] | 21 |
| Cc1cccc(-c2cc(-c3c[nH]nc3-c3ccccn3)ccn2)c1 [GW679395] | 0 |
| CCC(=O)c1c(-c2ccccc2)c2cc(Cl)ccc2c(=O)n1Cc1cc(S(C)(=O)=O)n(CCC(C)(C)O)n1 | 3 |
| Cc1nnc(-c2ccc(C)c(-c3ccc(C(=O)O)cc3)c2)o1 [GW608005] | 0 |
| COc1cc2nccc(Nc3ccc(OCc4ccc(NC(C)=O)cc4)cc3)c2cc1OC.Cl [GW440135] | 16 |
| COC(=O)c1c(-c2ccccc2)c2cc(Br)ccc2c(=O)n1Cc1ccc(NC(=O)CCC(=O)O)cc1 | 0 |
| Cc1nc(N(C)[C@H]2CN(C(=O)CC#N)CC[C@H]2C)c2cc[nH]c2n1 | 0 |
| COc1cc2ncn(-c3cc(OCc4ccncc4)c(C(N)=O)s3)c2cc1OC [GSK336313] | 0 |
| CCC(=O)c1c(-c2ccccc2)c2cc(Cl)ccc2c(=O)n1Cc1cc(S(C)(=O)=O)n(CC(N)=O)n1 | 0 |
| CCS(=O)c1ccc(-c2coc3ccc(-c4nnc(C)o4)cc23)cc1 (stereo not drawn) | 0 |

| SMILES | %Inh [%] |
| --- | --- |
| COc1ccc(-c2cc3c(C)nc(N)nc3n([C@H]3CC[C@H](OCCO)CC3)c2=O)cn1 | 0 |
| CC(C)(C)c1ccc(C(=O)Nc2cn3cc(-c4ccccc4)ccc3n2)cc1 | 0 |
| COc1cc(Nc2nccc(N3CCC(NC(=O)C4COc5ccccc5O4)C3)n2)cc(OC)c1OC (stereo not drawn) [GSK1379761] | 0 |
| CN1C(=O)C(Nc2ccccc2)=C(c2ccccc2)C1=O [SB-300079] | 23 |
| COc1ccc(-n2cnc3c(N)ncnc32)cc1 [SKF-97236] | 0 |
| CCc1ccc(-c2ccc3c(c2)-c2nn(C)cc2S(=O)(=O)N3C)cc1 | 0 |
| Cc1ccc(Oc2ccc(Nc3ncnc4cc[nH]c34)cc2C)cn1 | 0 |
| O=C(Nc1n[nH]c2nc(-c3ccccc3)c(Br)cc12)C1CC1 [SB-708998] | 5 |
| Cc1ccccc1COc1cc(-n2cnc3cc(Cl)ccc32)sc1C(N)=O [GW813349] | 19 |
| COc1cc(OC)cc(-c2cc3cnc(N)nc3nc2NC(=O)NC(C)(C)C)c1 | 0 |
| COc1cc(Nc2nccc(N3CCC(NC(=O)C(C)c4ccc(Cl)cc4)C3)n2)cc(OC)c1OC (stereo not drawn) [GSK1379757] | 0 |
| CCCC(=O)Nc1n[nH]c2ncc(-c3cccc4ccccc34)cc12 [SB-642057] | 0 |
| COc1ccc(-c2coc3ccc(-c4nnc(SCc5cccc(C#N)c5)o4)cc23)cc1 | 0 |
| Cc1nnc(-c2ccc3ncn(-c4ccc(S(C)=O)cc4)c3c2)o1 (stereo not drawn) | 0 |
| O=C1NC(=O)C(c2ccccc2)=C1Nc1cccc(O)c1 [SB-390534] | 0 |
| Nc1ncnc2c1ncn2-c1cccc2ccccc12 [SKF-97184] | 37 |
| COc1ccc(Nc2nccc(N3CCC(NS(=O)(=O)c4ccc(NC(C)=O)cc4)C3)n2)cc1 (stereo not drawn) [GSK1379729] | 0 |
| COc1cc2ncn(-c3cc(OCc4ccc(S(C)(=O)=O)cc4)c(C(N)=O)s3)c2cc1OC [GW869979] | 17 |
